# Screens as filed in PubChem BioAssay.
# In the library only some 4.9% were active in any assay of this set; here they are far more common.
# Calb FLC – C. albicans growth inhibition with fluconazole, primary screen, CaCi-2 strain, Alamar Blue fluorescence; C. albicans CaCi-2 (fluconazole-resistant clinical isolate) + fluconazole, 48 h; growth inhibition, % (no concentration beside the values); 300,000 compounds, 0.57% hits; AID 1979, 2009;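 active = growth inhibition above about 58% in most replicates, limit read from the data, passing the limit was not always enough; inconclusive = exactly half the replicates above a set limit; inactive = most replicates below a set limit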;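 also: all wells also contain fluconazole at 8 µg/ml as a sub-toxic cotreatment; 0% = median of DMSO wells and 100% = median of geldanamycin control wells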
# PP1 counter – PP1-alpha phosphatase inhibitors, primary screen, counter-screen for PP5 inhibitor project, biochemical, fluorescence, OMFP substrate, single point; Serine/threonine-protein phosphatase PP1-alpha catalytic subunit (Homo sapiens), P62136; purified PP1alpha; inhibition, % at 6.7 µM; 320,000 compounds, 0.9% hits;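 active = inhibition above the mean inhibition of all tested compounds plus 3 SD, computed separately for each screening campaign, cut at about 15% in these data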
# PP5 primary – PP5 phosphatase inhibitors, primary screen, biochemical, fluorescence. Serine/threonine-protein phosphatase 5 (Homo sapiens), P53041. purified PP5c, OMFP substrate fluorescence. inhibition, % at 6.7 µM. 320,000 compounds, 0.18% hits;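 active = inhibition above the campaign's mean inhibition across all tested compounds plus 3 SD, cut at about 9.5% in these data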;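 also: 0% = DMSO only and 100% = 100 µM cantharidin control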
# Target sequence (P53041 whole entry, looked up): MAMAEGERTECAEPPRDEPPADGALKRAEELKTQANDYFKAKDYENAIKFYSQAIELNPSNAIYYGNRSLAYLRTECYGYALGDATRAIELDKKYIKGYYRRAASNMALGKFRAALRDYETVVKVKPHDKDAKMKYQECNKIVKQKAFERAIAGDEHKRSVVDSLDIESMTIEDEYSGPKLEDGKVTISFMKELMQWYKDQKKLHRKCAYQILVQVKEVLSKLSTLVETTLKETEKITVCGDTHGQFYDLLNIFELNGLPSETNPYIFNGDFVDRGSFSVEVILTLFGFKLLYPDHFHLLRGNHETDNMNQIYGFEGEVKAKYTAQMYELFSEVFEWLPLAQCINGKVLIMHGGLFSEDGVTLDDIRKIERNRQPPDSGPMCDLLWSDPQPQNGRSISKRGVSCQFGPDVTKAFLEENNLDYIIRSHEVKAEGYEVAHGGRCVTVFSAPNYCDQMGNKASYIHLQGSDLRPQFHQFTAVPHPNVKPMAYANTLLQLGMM
# Beta cell apopt – inhibitors of cytokine-induced beta cell apoptosis, primary screen, luminescence | INS-1E cytokine-induced death, ATP luminescence, 48 h; percent of positive-control rescue, neutral wells zero | protection from apoptosis, % (test concentration not listed) | 300,000 compounds, 0.8% hits;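 active = Every replicate reaches about 75%, or at least half do and their mean reaches it too, limit read from the data; inconclusive = At least half of replicates reach the limit but their mean does not; inactive = Under half of replicates reach the limit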;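 also: 0% = cytokine-treated negative control wells and 100% = positive control rescue; higher means more ATP so stronger rescue from cytokine killing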
# CSC inhib – cancer stem cell viability inhibitors, primary screen, luminescence; inhibition, % at 7.5 µM; 300,000 compounds, 1.1% hits; cancer stem cell-like cells viability; in the data active = inhibition above about 75%; inconclusive = no clear call, values can overlap the other calls; tested in HMLE shEcad cells
# Mdm2-MdmX inh – inhibitors of human Mdm2-MdmX association, primary screen, cell-based, luminescence, split luciferase, SaOS-2, uHTS. inhibition, % at 8 µM. SaOS-2 split-luciferase Mdm2/MdmX complementation. 330,000 compounds, 3% hits. AID 485346, 2010. Protein Mdm4 (Homo sapiens) + E3 ubiquitin-protein ligase Mdm2 (Homo sapiens), …;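 active = inhibition of at least 50% at 8 µM in the primary screen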
# PP5 inh confirm – PP5 phosphatase inhibitors, confirmation, biochemical, fluorescence, human; shares compounds with PP5 primary; Purified PP5, fluorogenic phosphatase substrate; inhibition, % at 6.7 µM; 460 compounds, 22% hits; AID 2331, 2010; in the data active = inhibition above about 9.5%
# PP1 counter 3x – PP1 phosphatase inhibitors, counter-screen for PP5 inhibitor project, biochemical, fluorescence, triplicate; shares compounds with PP5 primary; PP1 enzyme, fluorescent phosphatase substrate; inhibition, % at 6.7 µM; 460 compounds, 4% hits; AID 2355, 2010; in the data active = inhibition above about 16%
# Mdm2-MdmX conf – Mdm2-MdmX complex disruptors, retested hits, confirmation, luminescence, single concentration | 10,000 compounds, 55% hits | inhibition, % at 8 µM | Mdm2-MdmX binding, luminescent assay | shares compounds with Mdm2-MdmX inh | AID 489028, 2010; in the data active = inhibition above about 40%
# FLuc counter – full-length luciferase signal inhibition, confirmation, counter-screen for Mdm2/MdmX interaction inhibitor project, cell-based, single concentration, SaOS-2; inhibition, % at 8 µM; AID 504607, 2011; SaOS-2 full-length luciferase counterscreen, luminescence; 6,200 compounds, 77% hits; shares compounds with Mdm2-MdmX inh;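 active = mean inhibition at 8 µM reaching about 37%, which flags the compound as non-specific, limit read from the data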;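 also: p53-null SaOS-2 cells with luciferase driven by a doxycycline-inducible promoter; compound on cells about two nights before reading with doxycycline added after day one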
# The depositor's hits bear a star; ? = inconclusive; . = no result shown.
SMILES,Calb FLC,PP1 counter,PP5 primary,Beta cell apopt,CSC inhib,Mdm2-MdmX inh,others
CN(C)C1C(=O)C(C(N)=O)=C(O)C2(O)C(=O)C3=C(O)c4c(O)cccc4C(C)(O)C3CC12 (stereo unspecified),.,6,0,4,-9,.,
COc1ccc(CNCCc2c(C)[nH]c3ccc(OC(F)(F)F)cc23)c(OC)c1,2,6,2,88*,16,87*,Mdm2-MdmX conf=53*;FLuc counter=52*
C/C=C(\C)C(=O)OC1C(C)=C2C(C1OC(=O)CCCCC)C(C)(OC(C)=O)CC(OC(=O)CCC)C1(O)C2OC(=O)C1(C)O (stereo unspecified),24,6,11*,107*,101*,82*,PP5 inh confirm=11*;PP1 counter 3x=11;Mdm2-MdmX conf=64*;FLuc counter=24
CN1C2CCC1CC(OC(=O)c1ccc(Cl)cc1)C2 (stereo unspecified),0,-2,0,.,28,26,
COc1cc2c(c(OC)c1OC)-c1ccc(O)cc1[C@@H](NC(C)=O)CC2,0,1,-1,59,4,63*,Mdm2-MdmX conf=65*;FLuc counter=107*
Fc1ccccc1CNC1CN2CCC1CC2 (stereo unspecified),-1,-8,-1,-11,-3,-12,
COC(=O)C1=C(c2c(C)noc2C)C[C@@H]2CC[C@H]1N2C(=O)NC1CC1,.,0,0,-5,-3,-7,
O=C1CN=C(c2ccccc2)c2ccccc2N1Cc1ccc(C(F)(F)F)cc1,6,-1,13*,16,-8,15,PP5 inh confirm=-1;PP1 counter 3x=0
CCCCn1c(N)c(C(=O)NCCN2CCOCC2)c2nc3ccccc3nc21,-2,-3,2,-2,14,4,
C[n+]1c(-c2ccccc2)cc(-c2ccc(Cl)cc2)cc1-c1ccccc1,97*,-1,0,39,4,23,
CCOC(=O)c1cccc(-[n+]2c(-c3ccccc3)cc(-c3ccccc3)cc2-c2ccccc2)c1,-5,4,-2,135*,19,89*,Mdm2-MdmX conf=50*;FLuc counter=33
CCOc1ccc(-c2c(C)n(-c3ccc(OCC)cc3)c3[n+]2CCCCC3)cc1,87*,0,2,.,34,88*,Mdm2-MdmX conf=87*;FLuc counter=49*
COC1=CC(=O)[C@]2(C=C1OC)OC[C@@H]1Oc3c(ccc4c3C=CC(C)(C)O4)C(=O)[C@@H]12,.,.,.,126*,4,2,
CCOc1ccc(NC(=O)N2C[C@H]3C[C@@H](C2)c2cccc(=O)n2C3)cc1,-4,4,1,-3,-4,22,
CN(C)[C@@H]1C(=O)C(C(N)=O)=C(O)[C@@]2(O)C(=O)C3=C(O)c4c(O)cccc4[C@@](C)(O)[C@H]3C[C@@H]12,.,29*,-2,-2,-4,19,
CCN1C[C@@]2(COC)C3[C@@H](OC)[C@H]4[C@@H]1[C@@]3(C1C[C@H]3[C@H](OC(=O)c5ccccc5)C1[C@]4(OC(C)=O)C[C@H]3OC)[C@@H](OC)C[C@H]2O (stereo partly specified),-7,-3,2,6,5,-2,
O=c1c2ccccc2[nH]c(=S)n1-c1ccc(Br)cc1,-1,20*,-6,7,19,19,
Nc1ccc(CCN2CCN(c3cccc(C(F)(F)F)c3)CC2)cc1,.,0,2,-2,95*,13,
COc1ccc(O)c2c(=O)c3c(OC)cc4c(c3oc12)C1C=COC1O4 (stereo unspecified),-2,1,2,24,36,74*,Mdm2-MdmX conf=63*;FLuc counter=42*
CCN1CCC2(CCNC2)C1 (stereo unspecified),4,0,0,2,-9,-28,
CCOC(=O)c1ccc(NC(=O)C2C3C=CC(O3)C2C(=O)O)cc1 (stereo unspecified),-7,8,28*,4,-2,-29,PP5 inh confirm=-3;PP1 counter 3x=2
CN1CCN(C(=O)COc2ccc(-c3nc4ccccc4s3)cc2)CC1,6,-3,-2,10,21,-31,
CC(=O)Nc1ccccc1C(=O)OCC(=O)c1ccc2c(c1)OCCO2,9,-1,1,0,-4,12,
COC(=O)[C@@H]1C[C@H]1[C@@H](NP(=O)(c1ccccc1)c1ccccc1)c1ccccc1,-4,1,0,0,7,56*,Mdm2-MdmX conf=40*;FLuc counter=63*
O=C(/C=C/c1ccc(F)cc1)NC(=S)N1C[C@H]2C[C@H](C1)c1cccc(=O)n1C2,-1,-4,-1,-1,4,4,
SMILES,Calb FLC,PP1 counter,PP5 primary,Beta cell apopt,CSC inhib,Mdm2-MdmX inh,others
O=c1cccc2n1CC1CC2CN(CC(O)CN2CC3CC(C2)c2cccc(=O)n2C3)C1 (stereo unspecified),-8,2,1,-7,-2,4,
O=c1c(C=NCc2cccs2)c(O)n(C2CCCCC2)c(=O)n1C1CCCCC1,-4,-4,0,1,46,27,
O=C(c1ccc(Cl)cc1)C1CCCN(Cc2ccc3ncccc3c2)C1 (stereo unspecified),-27,0,1,3,9,22,
Cc1[nH]n(-c2ccccc2)c(=O)c1C(c1ccc([N+](=O)[O-])cc1)c1c(C)[nH]n(-c2ccccc2)c1=O,-19,-1,9.9*,-4,37,19,PP5 inh confirm=16*;PP1 counter 3x=9
CCN(CC)C(=O)c1ccc(NC(=O)Nc2ccccc2F)cc1,11,-3,-1,68,81*,-74,
CCOC(=O)c1ccccc1C(=O)OCC,15,-4,2,-11,-8,-9,
C[C@]12CC[C@@H](O)CC1=CCC1C2CC[C@]2(C)C(=O)[C@H](F)CC12 (stereo partly specified),.,.,.,-4,-9,19,
COC(=O)C1=C(c2ccc(Cl)c(C(F)(F)F)c2)C[C@@H]2CC[C@H]1N2C(=O)NCCOc1ccc(OC)cc1,.,5,6,2,19,22,
CCCCCCn1c(=O)c(C(=O)Nc2cnccn2)c(O)c2ccccc21,7,-2,1,28,41,61*,Mdm2-MdmX conf=52*;FLuc counter=46*
CC(C)C12CN3CCN(CC(C3)/C1=N\O)C2,-4,0,3,0,-15,5,
Cn1cccc1C1CCCN1CC(=O)Nc1ccc(C#N)c(Cl)c1 (stereo unspecified),.,.,.,0,-8,8,
CCN(CC)C(=O)c1ccc(NC(=O)CCCSc2ccccc2)cc1,-2,-6,3,-6,-12,-5,
